High-throughput results as filed in PubChem BioAssay.
IkB sig inh = IkB pathway inhibition in ABC-DLBCL cells | Potency, µM (doses to about 57.1 µM), for the others: at the highest dose IkBa stabilization activation | hit rate 0.04% among 110,000 | ABC-DLBCL IkBa-CBG/CBR dual luciferase ratio, 4 h; response scale: scaled: untreated 0%, proteasome inhibitor 100%; active means well fitted curve in the direction sought with a large enough effect in the signal ratio, not every such curve was filed as active; inconclusive means small, poorly fitted or top-dose-only effect, or a change in a side signal; the % refers to the signal ratio;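 further: the direction sought is a rising ratio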
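Curves were fitted separately to fusion (green), unfused (red) and ratio luminescence, then classed by r2, magnitude and activity. Cells: OCI-Ly3, 4 h compound plus doxycycline at 37C; 10 uM MG-132 defined full response.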
p53ts 32C tox = cytotoxicity in p53ts cells at permissive temperature; H1299-p53A138V at 32C, ATP luminescence viability, 24 h; Potency, µM (highest dose often 46.1 µM), inactives show at the highest dose activity change, negative = cytotoxicity, most hits filed as cytotoxic; hit rate 0.93% among 130,000; AID 924;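 further: 0% = DMSO and -100% = full killing by reference compound; nearly all actives have a fitted effect of over 55% in size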
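ATP-content luminescence (ATPlite) read-out after 24 h compound exposure at 32C in H1299-p53A138V cells (600/well). Tested up to 46 uM. Normalized to DMSO (0%) and 100 uM tamoxifen (100% killing); Hill-fit AC50.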
Imprint erasure = genomic imprint erasure induction; mouse ES Peg3-LacZ reporter, beta-gal luminescence, 40 h; hit rate 0.02% among 110,000; Potency, µM (highest dose often 60.7 µM), inactives show at the highest dose activity change, positive = activation, usual class: activators
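Imprint erasure is scored as LacZ activity from the silenced maternal Peg3 allele in feeder-free female ES cells cultured 40 h with LIF. Luminescence is normalized to in-plate negative controls and fitted to the Hill equation.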
p53ts 39C kill = kills p53ts cells at the nonpermissive temperature; H1299-p53A138V viability at 39C, ATP luminescence, 24 h; hit rate 1.5% among 130,000; Potency, µM (highest dose often 46.1 µM), without a hit: top-dose activity change, negative = cell killing, hits mostly cytotoxic; further: on the % scale 0 is the no-effect control and ±100 the full control effect; nearly all actives have a fitted effect of over 55% in size
* = called active by the depositor; ? = inconclusive; . = no result shown; ! = not confirmed by another sample; [ ] = another dose, or the depositor's remark. An excerpt weighted towards active compounds, which were near 1.6% of everything screened. Unless noted, the call rests on the fitted dose curve; in most records, active means well fitted curve in the direction sought with a large enough effect; inconclusive means small, poorly fitted or top-dose-only effect, or another doubt; inactive means no such curve, though single readings can be large; an effect the other way counts as inactive or inconclusive. Potency means the concentration at half of the fitted maximal effect.

SMILES	IkB sig inh	p53ts 32C tox	Imprint erasure	p53ts 39C kill
COc1ccc(-c2cc(C(=O)N3CCN(c4ccccn4)CC3)c3ccccc3n2)cc1	?	13µM*	-21%	13µM*
O=C(CSc1cccc2cccnc12)N1CCCC1	4µM*	2%	-36%	-14%
c1ccc(-c2noc(-c3cccnc3)n2)nc1	3%	13µM*	-92%	13µM*
O=C(CSc1nccn1-c1ccc(F)cc1)Nc1ccc(OC(F)(F)F)cc1	-1%	6%	-14%[10.9 µM]	-26%
O=C(NCCCCCCNC(=O)ON=C1CCCCC1)ON=C1CCCCC1	.	.	-18%	.
[O-][N+]1=C2CCC/C(=N\O)C2=NC12CCCCC2	-1%	1%	5%	0%
c1cncc(-c2nnc(-c3cccs3)o2)c1	0%	-2%	-47%	4%
CSc1cccc(-n2nnc(-c3nsc(NC(=O)c4cccs4)n3)c2C)c1	-3%	1%	-36%[10.9 µM]	13µM*
O=C(Nc1ccc(C(=O)N2CCCCC2)cc1)c1nsc2ccccc12	?	3.2µM*	-69%[10.9 µM]	3.2µM*
Cc1cc(C)c2oc(-c3cccc(NC(=O)c4ccc(Br)o4)c3)nc2c1	?	-9%	-7%[10.9 µM]	-2%
Clc1ccccc1-c1nc(-n2ccnc2)c2ccccc2n1	0%[11.4 µM]	14%	-20%	74%
CCn1c(C)nc2cc(-c3nc4n(n3)Cc3ccccc3-4)ccc21	0%	0.32µM*	-97%	0.4µM*
O=C(COc1ccc(Cl)cc1Cl)Nc1ccc(Cl)cn1	7%	5µM*	-62%	5µM*
O=C(NC1=NCCS1)c1csc2ccccc12	.	13µM*	.	?
COc1ccc2c(CNCCc3ccccc3OC)c(C(=O)O)n(Cc3ccc(F)cc3Cl)c2c1	?	14%	-10%[10.9 µM]	-15%
Cc1ccc(NC2=C/C(=N\S(=O)(=O)c3cccs3)c3ccccc3C2=O)c(C)c1	.	3.2µM*	.	7.1µM*
CC1CCN(c2nc3ccc(C(=O)O)cc3s2)CC1	.	10µM*	.	?
O=C(O)[C@@H]1[C@@H](C(=O)NCc2ccncc2)[C@@H]2C=C[C@@H]1O2	1%[11.4 µM]	-3%[9.22 µM]	0%[10.9 µM]	-8%[9.22 µM]
CCc1ccc(OCC(=O)Nc2ncn[nH]2)c(Br)c1	-5%	1.6µM*	-22%[10.9 µM]	1.6µM*
CN(C)C(=O)CSc1cccc2cccnc12	?	0%	-26%	-2%
COc1ccc(C(=O)Nc2ccc(-c3nc4ncccc4o3)cc2)cc1	?	1%	-11%[10.9 µM]	23%
C#C[C@@]1(O)CC[C@H]2[C@H]3CCC4=Cc5oncc5C[C@]4(C)[C@@H]3CC[C@@]21C	17%	.	.	.
Cc1nc(NCc2ccccc2)c2nc(-c3ccccc3)n(CC(C)(C)CN(C)C)c2n1	.	9%	-7%	-3%
COc1cccc2c1[C@@H]1CN(CCCCn3c(=O)[nH]c4c(sc5ncc(-c6ccccc6)nc54)c3=O)C[C@H]1CO2	-5%	?	.	?
CC/C(=C(\c1ccccc1)c1ccc(OCCN(C)C)cc1)c1ccccc1	?	32µM*!	-15%	32µM*!
SMILES	IkB sig inh	p53ts 32C tox	Imprint erasure	p53ts 39C kill
CNS(=O)(=O)c1ccc(NC(=O)c2cnn3c(C(F)F)cc(-c4ccccc4)nc23)cc1	-1%	6%	6%[10.9 µM]	13µM*
Cc1ccc(NC(=O)N2CCc3ccccc32)cc1	.	4.5µM*	.	5µM*
Cc1c(C(=O)Nc2ccc(C(=O)O)cc2)nnn1-c1ccccc1	?	10µM*	-57%[10.9 µM]	?
CC(C)c1ccc(NC(=O)C2CCCN(S(=O)(=O)c3ccc4[nH]c(=O)ccc4c3)C2)cc1 (configuration not stated)	-2%	?	-10%[10.9 µM]	10µM*
O=c1c(-c2ccc(F)cc2)nc2cnc(N3CCNCC3)nc2n1-c1ccccc1	-2%[11.4 µM]	13µM*	-30%	?
O=C(Nc1ccc(NC(=O)c2cc3ccccc3o2)cc1)c1ccccc1	3%	-2%	-13%[10.9 µM]	-2%
COc1cccc(O)c1O	.	5µM*	-59%	6.3µM*
O=C(Nc1ccc(CN2CCOCC2)cc1)c1cc2ccccn2n1	6%	5µM*	-88%	6.3µM*
CC1CCCCN1CCNC(=O)c1ccc(Cn2c(SCc3ccccc3)nc3cccnc32)cc1 (configuration not stated)	?	10µM*	-14%[10.9 µM]	10µM*
Cc1ccc(CNCc2c(C(=O)O)n(Cc3ccc(C)cc3)c3cc(C)ccc23)cc1	?	?	-15%[10.9 µM]	?
Cc1[nH]c2ccccc2c1C(c1ccccc1)c1ccc(Cl)s1 (configuration not stated)	?	?	8%[10.9 µM]	13µM*
NC(=S)c1ccc[n+]([C@@H]2O[C@@H](COP(=O)([O-])OP(=O)(O)OC[C@@H]3O[C@@H](n4cnc5c(N)ncnc54)[C@@H](OP(=O)(O)O)[C@H]3O)[C@@H](O)[C@H]2O)c1	6%	53%	.	54%
O=C(/C=C/c1ccc(OCc2ccccc2)cc1)c1cccs1	.	?	-19%	4%
Cc1ccc(C)c(/C(=N\N=C(N)N)C2CC2)c1	0%[11.4 µM]	-4%[9.22 µM]	-14%[10.9 µM]	4%[9.22 µM]
CCOc1ccc(-c2nnc(-c3ccco3)o2)cc1OCC	-1%	0%	5%	-11%
O=C(Nc1ccc(C(=O)N2CCN(c3ccc(F)cc3)CC2)cc1)c1nsc2ccccc12	?	16%	6%[10.9 µM]	-15%
O=C(N=c1nc2ccccn2s1)c1ccccc1	7%	2µM*	-67%	?
Cc1ccc(C(=O)Nc2ccc3c(c2)OCO3)cc1S(=O)(=O)N1CCCC1	8%	-14%	-23%	-16%
C[C@H](N)C1CCC(C(=O)Nc2ccncc2)CC1 (some centres not stated)	-13%	31%	.	10%
COc1ccc2nc(NC(=O)c3nc(S(=O)(=O)Cc4ccc(C)cc4)ncc3Cl)sc2c1	?	?	-18%[10.9 µM]	6.3µM*
Nc1cccc(-c2nc3ccc(N)cc3s2)c1	?	3.2µM*	-90%	3.2µM*
Cc1ccc(-c2nc3n(n2)Cc2ccccc2-3)cc1	.	8.9µM*	.	6.3µM*
Cc1cccc(NC(=O)c2sc(NC(=O)c3ccco3)c(C#N)c2C)c1C	1%	-6%	.	-6%
COc1ccc(/C=C\C(=O)Nc2ccccc2C(=O)O)cc1OC	?	16µM*	-66%	13µM*
COc1ccc(C(=O)Nc2ccc3c(c2)nc2n3CCSC2)cc1	-1%	5µM*	-13%	6.3µM*
NC(=[SH+])N=N/C=C1/C=CC=CN1.O=S(=O)(O)O.[Fe]	.	.	6%[10.9 µM]	.
O=C(/C=C\c1ccc(O)cc1)c1ccc(O)cc1O	0%	24%	.	35%
O=C(c1ccc(-n2c(=O)c(=O)[nH]c3ccccc32)cc1)N1CCCN(Cc2ccccc2)CC1	.	25%	.	-6%
O=C(NCCc1cccs1)c1ccc(Cn2c(SCc3ccc(F)cc3)nc3cccnc32)cc1	?	13µM*	-13%[10.9 µM]	16µM*
